In paper PMC7862700, “An all-to-all approach to the identification of sequence-specific readers for epigenetic DNA modifications on cytosine”:

Key:
Experiment in all cases: DAPPL (digital affinity profiling via proximity ligation, sequencing); 10 mM Tris-HCl pH 7.5, 50 mM NaCl, 1 mM DTT, 4% glycerol, room temperature, 30 min; GST-TFs on glutathione beads, 16-mer random dsDNA library, 0.1% formaldehyde crosslink after washing; high values mean tight binding
FEV = biological target: T1, FEV (Homo sapiens, UniProt Q99581 1-238); details: protein: recombinant; tags: N-terminal GST; dsDNA, one strand shown
T1 sequence: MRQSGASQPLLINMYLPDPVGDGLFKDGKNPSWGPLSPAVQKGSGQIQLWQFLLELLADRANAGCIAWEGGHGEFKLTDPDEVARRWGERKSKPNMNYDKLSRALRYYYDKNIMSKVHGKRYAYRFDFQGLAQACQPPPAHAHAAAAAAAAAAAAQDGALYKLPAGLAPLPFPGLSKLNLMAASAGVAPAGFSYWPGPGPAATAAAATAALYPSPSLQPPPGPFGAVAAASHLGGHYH
Outline: (§1)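 Human transcription factors fused to GST were expressed in yeast, captured on glutathione beads, given DNA barcodes and pooled with a GST-only negative control. Pools were incubated with 200 nmole of a 16-mer random double-stranded DNA library in Tris/NaCl/DTT/glycerol buffer at room temperature for 30 min. They were then washed, crosslinked with 0.1% formaldehyde, proximity-ligated (BsaI/T4 ligase, 1 h, 37 °C), PCR-amplified and sequenced on an Illumina NextSeq500. Binding signal is each 6-mer's read frequency for a factor divided by its frequency for the GST control.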

ETV5 = ETV5 (Homo sapiens, UniProt P41161 1-510); details: protein: recombinant; tags: N-terminal GST; dsDNA, one strand shown
Outline: as §1

HSF1 = HSF1 (Homo sapiens, UniProt Q00613 1-529); details: protein: recombinant; tags: N-terminal GST; chain copies: 3; dsDNA, one strand shown
Outline: as §1

SPIC = biological target: T2, SPIC (Homo sapiens, UniProt Q8N5J4 1-248); details: protein: recombinant; tags: N-terminal GST; dsDNA, one strand shown
T2 sequence: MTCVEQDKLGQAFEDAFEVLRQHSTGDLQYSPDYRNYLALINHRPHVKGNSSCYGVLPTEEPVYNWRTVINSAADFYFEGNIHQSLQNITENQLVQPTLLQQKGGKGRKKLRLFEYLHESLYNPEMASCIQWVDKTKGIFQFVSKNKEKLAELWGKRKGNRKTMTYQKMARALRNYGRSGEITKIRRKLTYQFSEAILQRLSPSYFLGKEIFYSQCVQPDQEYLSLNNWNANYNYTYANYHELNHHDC
Outline: as §1

ELF4 = ELF4 (Homo sapiens, UniProt Q99607 1-663); details: protein: recombinant; tags: N-terminal GST; dsDNA, one strand shown
Outline: as §1

ELK4 = biological target: T3, ELK4 (Homo sapiens, UniProt P28324-2 1-405); details: protein: recombinant; tags: N-terminal GST; dsDNA, one strand shown
T3 sequence: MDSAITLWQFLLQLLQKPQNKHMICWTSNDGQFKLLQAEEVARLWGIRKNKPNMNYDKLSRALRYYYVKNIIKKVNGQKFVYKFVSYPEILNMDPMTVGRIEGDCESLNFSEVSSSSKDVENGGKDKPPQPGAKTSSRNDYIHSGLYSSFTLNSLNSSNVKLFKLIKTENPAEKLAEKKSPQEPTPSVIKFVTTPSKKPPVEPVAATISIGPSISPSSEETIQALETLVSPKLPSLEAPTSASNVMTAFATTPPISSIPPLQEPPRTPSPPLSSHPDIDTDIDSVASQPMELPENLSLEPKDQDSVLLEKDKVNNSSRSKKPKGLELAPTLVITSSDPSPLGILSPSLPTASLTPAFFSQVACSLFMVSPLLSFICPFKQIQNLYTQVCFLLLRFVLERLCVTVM
Outline: as §1

ETV2 = biological target: T4, ETV2 (Homo sapiens, UniProt O00321 1-342); details: protein: recombinant; tags: N-terminal GST; dsDNA, one strand shown
T4 sequence: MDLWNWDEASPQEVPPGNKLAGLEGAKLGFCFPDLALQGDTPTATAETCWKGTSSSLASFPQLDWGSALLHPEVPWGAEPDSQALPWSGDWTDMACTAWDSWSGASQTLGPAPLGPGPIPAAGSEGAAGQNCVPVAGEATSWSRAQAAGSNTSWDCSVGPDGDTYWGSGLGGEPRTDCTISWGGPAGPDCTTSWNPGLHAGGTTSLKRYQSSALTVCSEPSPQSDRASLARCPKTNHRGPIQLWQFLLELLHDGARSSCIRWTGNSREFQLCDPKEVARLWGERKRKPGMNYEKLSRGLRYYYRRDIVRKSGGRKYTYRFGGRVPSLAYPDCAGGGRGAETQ
Outline: as §1

ELF3 = biological target: T5, ELF3 (Homo sapiens, UniProt P78545 1-371); details: protein: recombinant; tags: N-terminal GST; dsDNA, one strand shown
T5 sequence: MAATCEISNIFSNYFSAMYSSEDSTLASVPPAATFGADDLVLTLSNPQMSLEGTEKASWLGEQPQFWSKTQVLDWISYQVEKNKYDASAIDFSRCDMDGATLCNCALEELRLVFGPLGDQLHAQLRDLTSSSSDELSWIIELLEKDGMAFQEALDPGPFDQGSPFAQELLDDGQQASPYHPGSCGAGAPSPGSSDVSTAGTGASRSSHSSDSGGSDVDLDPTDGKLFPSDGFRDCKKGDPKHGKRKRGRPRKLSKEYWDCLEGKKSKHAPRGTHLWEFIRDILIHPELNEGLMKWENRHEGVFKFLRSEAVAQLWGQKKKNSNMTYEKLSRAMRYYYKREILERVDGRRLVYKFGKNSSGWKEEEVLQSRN
Outline: as §1

CRX = CRX (Homo sapiens, UniProt O43186 1-299); details: protein: recombinant; tags: N-terminal GST; dsDNA, one strand shown
Outline: as §1

ETV1 = ETV1 (Homo sapiens, UniProt P50549 1-477); details: protein: recombinant; tags: N-terminal GST; dsDNA, one strand shown
Outline: as §1

ERF = biological target: T6, ERF (Homo sapiens, UniProt P50548 1-548); details: protein: recombinant; tags: N-terminal GST; dsDNA, one strand shown
T6 sequence: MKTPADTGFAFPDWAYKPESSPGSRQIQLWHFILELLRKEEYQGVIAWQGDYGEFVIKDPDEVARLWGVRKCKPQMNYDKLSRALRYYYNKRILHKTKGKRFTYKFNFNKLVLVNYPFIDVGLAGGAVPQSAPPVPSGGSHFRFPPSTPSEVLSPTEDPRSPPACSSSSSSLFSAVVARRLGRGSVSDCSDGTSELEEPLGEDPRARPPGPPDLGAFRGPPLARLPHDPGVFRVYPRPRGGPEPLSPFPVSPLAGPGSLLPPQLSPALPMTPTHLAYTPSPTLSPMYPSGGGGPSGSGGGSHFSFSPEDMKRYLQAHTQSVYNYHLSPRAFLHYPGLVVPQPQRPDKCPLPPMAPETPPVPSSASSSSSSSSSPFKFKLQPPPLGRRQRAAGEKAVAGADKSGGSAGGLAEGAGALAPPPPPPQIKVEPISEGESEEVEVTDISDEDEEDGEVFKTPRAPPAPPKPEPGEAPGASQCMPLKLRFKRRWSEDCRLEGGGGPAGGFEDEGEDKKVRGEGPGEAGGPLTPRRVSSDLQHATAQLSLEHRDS
Outline: as §1

ETV3L = biological target: T7, ETV3L (Homo sapiens, UniProt Q6ZN32 1-361); details: protein: recombinant; tags: N-terminal GST; dsDNA, one strand shown
T7 sequence: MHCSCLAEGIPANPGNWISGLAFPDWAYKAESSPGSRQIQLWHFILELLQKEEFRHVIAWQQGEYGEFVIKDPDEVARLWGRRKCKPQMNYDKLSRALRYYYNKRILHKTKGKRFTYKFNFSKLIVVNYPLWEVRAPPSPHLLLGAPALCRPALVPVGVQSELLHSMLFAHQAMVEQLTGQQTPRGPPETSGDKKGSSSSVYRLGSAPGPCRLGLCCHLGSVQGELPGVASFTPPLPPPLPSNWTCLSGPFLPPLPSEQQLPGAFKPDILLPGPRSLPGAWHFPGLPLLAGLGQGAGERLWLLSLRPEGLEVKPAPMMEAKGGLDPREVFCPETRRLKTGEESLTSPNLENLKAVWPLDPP
Outline: as §1

ETS2 = biological target: T8, ETS2 (Homo sapiens, UniProt P15036 1-469); details: protein: recombinant; tags: N-terminal GST; dsDNA, one strand shown
T8 sequence: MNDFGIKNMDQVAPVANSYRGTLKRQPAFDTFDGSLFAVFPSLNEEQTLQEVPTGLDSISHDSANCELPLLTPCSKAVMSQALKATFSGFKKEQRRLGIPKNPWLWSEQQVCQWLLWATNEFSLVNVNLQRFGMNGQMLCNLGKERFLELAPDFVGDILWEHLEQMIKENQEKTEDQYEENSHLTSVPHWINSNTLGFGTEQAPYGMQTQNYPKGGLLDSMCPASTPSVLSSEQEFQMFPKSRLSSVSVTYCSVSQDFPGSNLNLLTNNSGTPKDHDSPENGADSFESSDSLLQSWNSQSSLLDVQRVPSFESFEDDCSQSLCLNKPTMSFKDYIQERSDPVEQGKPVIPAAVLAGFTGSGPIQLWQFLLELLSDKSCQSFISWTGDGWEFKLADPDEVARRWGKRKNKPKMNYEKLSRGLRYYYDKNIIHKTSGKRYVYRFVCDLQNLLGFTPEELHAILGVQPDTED
Outline: as §1

SPDEF = biological target: T9, SPDEF (Homo sapiens, UniProt O95238 1-335); details: protein: recombinant; tags: N-terminal GST; dsDNA, one strand shown
T9 sequence: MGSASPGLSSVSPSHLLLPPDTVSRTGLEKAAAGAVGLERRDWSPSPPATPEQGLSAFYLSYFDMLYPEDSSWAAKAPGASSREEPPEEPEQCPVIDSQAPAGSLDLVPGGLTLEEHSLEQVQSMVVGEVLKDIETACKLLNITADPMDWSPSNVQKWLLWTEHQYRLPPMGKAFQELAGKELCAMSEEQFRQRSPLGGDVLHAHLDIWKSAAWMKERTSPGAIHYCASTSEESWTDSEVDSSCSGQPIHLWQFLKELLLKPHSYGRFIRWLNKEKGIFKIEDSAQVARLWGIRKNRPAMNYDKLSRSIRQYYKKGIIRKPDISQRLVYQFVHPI
Outline: as §1

ETV7 = biological target: T10, ETV7 (Homo sapiens, UniProt Q9Y603 1-341); details: protein: recombinant; tags: N-terminal GST; dsDNA, one strand shown
T10 sequence: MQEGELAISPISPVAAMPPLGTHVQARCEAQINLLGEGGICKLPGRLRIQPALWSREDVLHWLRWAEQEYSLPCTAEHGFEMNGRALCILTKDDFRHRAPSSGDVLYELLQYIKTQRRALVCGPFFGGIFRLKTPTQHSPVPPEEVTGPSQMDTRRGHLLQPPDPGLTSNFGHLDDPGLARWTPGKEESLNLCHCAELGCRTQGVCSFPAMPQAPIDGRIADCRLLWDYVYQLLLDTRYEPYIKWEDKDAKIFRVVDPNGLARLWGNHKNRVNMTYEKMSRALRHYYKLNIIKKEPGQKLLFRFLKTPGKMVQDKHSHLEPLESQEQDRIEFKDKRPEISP
Outline: as §1

ELF5 = biological target: T11, ELF5 (Homo sapiens, UniProt Q9UKW6-2 1-255); details: protein: recombinant; tags: N-terminal GST; dsDNA, one strand shown
T11 sequence: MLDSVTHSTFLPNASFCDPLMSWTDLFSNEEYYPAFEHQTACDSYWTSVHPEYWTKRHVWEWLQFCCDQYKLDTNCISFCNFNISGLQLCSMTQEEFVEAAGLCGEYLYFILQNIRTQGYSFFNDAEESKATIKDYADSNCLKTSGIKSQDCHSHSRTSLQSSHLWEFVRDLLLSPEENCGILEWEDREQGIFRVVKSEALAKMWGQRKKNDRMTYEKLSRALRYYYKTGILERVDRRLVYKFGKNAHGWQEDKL
Outline: as §1

ETV3 = biological target: T12, ETV3 (Homo sapiens, UniProt P41162-2 1-143); details: protein: recombinant; tags: N-terminal GST; dsDNA, one strand shown
T12 sequence: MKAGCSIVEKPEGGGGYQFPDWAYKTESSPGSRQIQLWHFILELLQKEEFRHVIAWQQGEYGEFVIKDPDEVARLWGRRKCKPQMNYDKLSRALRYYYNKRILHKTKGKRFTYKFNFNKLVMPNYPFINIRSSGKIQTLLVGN
Outline: as §1

ETV6 = ETV6 (Homo sapiens, UniProt P41212 1-452); details: protein: recombinant; tags: N-terminal GST; dsDNA, one strand shown
Outline: as §1

Chain of HSF1 (Q00613 whole entry): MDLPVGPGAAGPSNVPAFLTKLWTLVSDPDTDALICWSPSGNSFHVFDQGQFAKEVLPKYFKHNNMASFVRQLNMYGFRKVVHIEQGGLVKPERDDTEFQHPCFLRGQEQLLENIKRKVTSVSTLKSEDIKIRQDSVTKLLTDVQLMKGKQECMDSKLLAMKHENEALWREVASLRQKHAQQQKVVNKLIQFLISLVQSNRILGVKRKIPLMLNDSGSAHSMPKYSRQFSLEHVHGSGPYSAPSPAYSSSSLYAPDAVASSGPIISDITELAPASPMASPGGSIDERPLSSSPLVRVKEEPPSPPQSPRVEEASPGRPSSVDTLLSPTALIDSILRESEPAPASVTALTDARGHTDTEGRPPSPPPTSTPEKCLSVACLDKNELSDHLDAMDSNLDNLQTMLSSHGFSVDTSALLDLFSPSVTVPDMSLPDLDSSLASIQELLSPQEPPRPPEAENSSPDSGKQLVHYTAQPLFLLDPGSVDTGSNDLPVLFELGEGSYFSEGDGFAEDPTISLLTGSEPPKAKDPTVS
Chain of ETV1 (P50549 whole entry): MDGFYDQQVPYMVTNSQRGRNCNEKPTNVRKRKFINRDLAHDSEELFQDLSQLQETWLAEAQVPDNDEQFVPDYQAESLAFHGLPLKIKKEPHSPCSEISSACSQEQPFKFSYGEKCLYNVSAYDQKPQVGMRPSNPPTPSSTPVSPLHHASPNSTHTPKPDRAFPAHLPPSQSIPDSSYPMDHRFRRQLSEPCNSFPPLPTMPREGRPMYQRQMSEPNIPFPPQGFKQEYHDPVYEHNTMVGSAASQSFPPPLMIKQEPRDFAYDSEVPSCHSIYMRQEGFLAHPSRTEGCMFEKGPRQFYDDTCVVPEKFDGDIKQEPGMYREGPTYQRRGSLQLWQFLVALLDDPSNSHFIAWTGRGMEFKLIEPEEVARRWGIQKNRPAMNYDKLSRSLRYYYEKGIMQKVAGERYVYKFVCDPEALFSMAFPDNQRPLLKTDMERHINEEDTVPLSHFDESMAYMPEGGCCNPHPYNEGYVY
Chain of CRX (O43186 whole entry): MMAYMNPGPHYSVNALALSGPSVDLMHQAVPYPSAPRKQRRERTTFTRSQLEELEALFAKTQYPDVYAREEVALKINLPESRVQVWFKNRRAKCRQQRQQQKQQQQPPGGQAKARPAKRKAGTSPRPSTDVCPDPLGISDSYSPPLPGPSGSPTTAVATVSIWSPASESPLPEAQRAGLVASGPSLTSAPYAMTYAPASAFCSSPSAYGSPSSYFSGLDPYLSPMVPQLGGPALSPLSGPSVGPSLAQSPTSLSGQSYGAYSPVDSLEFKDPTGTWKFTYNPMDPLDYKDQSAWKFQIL
Chain of ETV5 (P41161 whole entry): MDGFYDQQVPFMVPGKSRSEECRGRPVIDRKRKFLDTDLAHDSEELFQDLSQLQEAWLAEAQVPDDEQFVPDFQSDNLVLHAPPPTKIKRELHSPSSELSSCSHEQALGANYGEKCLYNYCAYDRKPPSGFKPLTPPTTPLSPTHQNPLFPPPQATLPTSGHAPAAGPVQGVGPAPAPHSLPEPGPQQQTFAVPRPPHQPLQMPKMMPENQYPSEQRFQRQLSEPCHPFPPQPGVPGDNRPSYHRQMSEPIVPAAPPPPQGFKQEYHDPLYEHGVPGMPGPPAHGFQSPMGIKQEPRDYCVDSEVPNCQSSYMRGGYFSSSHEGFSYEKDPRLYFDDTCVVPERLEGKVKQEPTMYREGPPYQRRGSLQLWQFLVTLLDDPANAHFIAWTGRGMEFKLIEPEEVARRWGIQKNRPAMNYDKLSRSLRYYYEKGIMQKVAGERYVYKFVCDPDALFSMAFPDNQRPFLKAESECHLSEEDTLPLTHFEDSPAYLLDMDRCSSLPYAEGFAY
Chain of ETV6 (P41212 whole entry): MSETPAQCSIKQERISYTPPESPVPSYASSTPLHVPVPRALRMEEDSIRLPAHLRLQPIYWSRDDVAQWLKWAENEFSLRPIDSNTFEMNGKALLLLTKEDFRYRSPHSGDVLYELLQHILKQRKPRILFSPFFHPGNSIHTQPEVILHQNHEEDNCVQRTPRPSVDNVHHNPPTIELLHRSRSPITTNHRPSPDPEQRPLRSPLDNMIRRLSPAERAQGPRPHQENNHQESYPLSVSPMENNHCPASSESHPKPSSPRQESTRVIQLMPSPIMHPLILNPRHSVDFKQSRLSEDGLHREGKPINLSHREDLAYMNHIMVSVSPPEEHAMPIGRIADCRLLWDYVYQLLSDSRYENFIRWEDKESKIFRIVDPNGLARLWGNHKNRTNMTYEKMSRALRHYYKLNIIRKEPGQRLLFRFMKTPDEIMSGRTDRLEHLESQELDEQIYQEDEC
Chain of ELF4 (Q99607 whole entry): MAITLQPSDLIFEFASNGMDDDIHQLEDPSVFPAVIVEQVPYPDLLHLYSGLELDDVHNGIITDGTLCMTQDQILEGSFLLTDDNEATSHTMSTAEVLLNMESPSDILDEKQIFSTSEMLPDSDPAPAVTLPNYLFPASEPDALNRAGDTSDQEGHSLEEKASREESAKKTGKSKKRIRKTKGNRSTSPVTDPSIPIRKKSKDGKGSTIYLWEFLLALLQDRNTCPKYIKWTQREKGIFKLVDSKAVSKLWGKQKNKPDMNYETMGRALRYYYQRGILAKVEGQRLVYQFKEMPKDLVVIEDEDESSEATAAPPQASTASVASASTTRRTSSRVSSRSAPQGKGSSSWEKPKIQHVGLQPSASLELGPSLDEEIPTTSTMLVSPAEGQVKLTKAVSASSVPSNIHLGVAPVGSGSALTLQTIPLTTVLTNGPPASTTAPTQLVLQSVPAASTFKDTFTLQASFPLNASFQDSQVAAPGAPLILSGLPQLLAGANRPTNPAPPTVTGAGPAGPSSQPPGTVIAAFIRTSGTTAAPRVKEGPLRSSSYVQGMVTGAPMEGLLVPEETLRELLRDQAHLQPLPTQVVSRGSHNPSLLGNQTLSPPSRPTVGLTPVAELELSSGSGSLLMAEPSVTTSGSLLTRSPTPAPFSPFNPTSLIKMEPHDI

Sequence: CGTTCG
- binding signal (FEV): 1.1 fold enrichment (6-mer frequency, TF over GST control)
- binding signal (ETV5): 1.2 fold enrichment (6-mer frequency, TF over GST control)
- binding signal (HSF1): 1.43 fold enrichment (6-mer frequency, TF over GST control)
- binding signal (SPIC): 1.16 fold enrichment (6-mer frequency, TF over GST control)
- binding signal (ELF4): 1.32 fold enrichment (6-mer frequency, TF over GST control)
- binding signal (ELK4): 1.22 fold enrichment (6-mer frequency, TF over GST control)
- binding signal (ETV2): 1.44 fold enrichment (6-mer frequency, TF over GST control)
- binding signal (ELF3): 1.08 fold enrichment (6-mer frequency, TF over GST control)
- binding signal (CRX): 1.04 fold enrichment (6-mer frequency, TF over GST control)
- binding signal (ETV1): 1.19 fold enrichment (6-mer frequency, TF over GST control)
- binding signal (ERF): 1.52 fold enrichment (6-mer frequency, TF over GST control)
- binding signal (ETV3L): 1.16 fold enrichment (6-mer frequency, TF over GST control)
- binding signal (ETS2): 1.25 fold enrichment (6-mer frequency, TF over GST control)
- binding signal (SPDEF): 1.04 fold enrichment (6-mer frequency, TF over GST control)
- binding signal (ETV7): 1.24 fold enrichment (6-mer frequency, TF over GST control)
- binding signal (ELF5): 1.26 fold enrichment (6-mer frequency, TF over GST control)
- binding signal (ETV3): 1.19 fold enrichment (6-mer frequency, TF over GST control)
- binding signal (ETV6): 1.29 fold enrichment (6-mer frequency, TF over GST control)
